# From PubChem BioAssay
# RORgamma inh – qHTS for inhibitors of ROR gamma transcriptional activity; Potency, µM (titrated, usually from 53.6 µM), inactives show at the highest dose activity change, negative = inhibition, hits mostly inhibitors; AID 2551, 2010; Drosophila S2 Gal4-RORgamma UAS-luciferase reporter, 20 h; 5.4% of 310,000 active; further: on the % scale 0 is the no-effect control and ±100 the full control effect; nearly all actives have a fitted effect of over 60% in size
# Target sequence (P51450 whole entry, looked up, the tested form may be a part): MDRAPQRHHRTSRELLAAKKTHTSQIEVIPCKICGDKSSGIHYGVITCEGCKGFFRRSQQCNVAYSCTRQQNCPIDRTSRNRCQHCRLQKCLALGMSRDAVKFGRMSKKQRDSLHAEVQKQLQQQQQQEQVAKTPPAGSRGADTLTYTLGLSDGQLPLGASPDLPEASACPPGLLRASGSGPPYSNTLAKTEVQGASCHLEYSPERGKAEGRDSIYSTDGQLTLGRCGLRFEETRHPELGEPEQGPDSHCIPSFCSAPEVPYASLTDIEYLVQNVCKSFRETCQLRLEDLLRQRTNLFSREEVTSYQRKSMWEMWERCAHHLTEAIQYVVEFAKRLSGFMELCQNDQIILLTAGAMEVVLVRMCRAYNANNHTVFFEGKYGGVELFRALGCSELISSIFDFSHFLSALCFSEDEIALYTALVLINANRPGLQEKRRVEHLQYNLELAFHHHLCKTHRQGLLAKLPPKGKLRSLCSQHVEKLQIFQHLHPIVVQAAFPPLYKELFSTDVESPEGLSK
#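 Luciferase reporter read in Schneider cells carrying Gal4-RORγ (mouse) and UAS-Photinus luciferase; cells given compound 1 h before 700 uM copper sulfate induction, then incubated 20 h at ambient temperature.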
# ClpP mod – qHTS Assay for Activators of ClpP; 1.9% of 340,000 active; AID 651965, 2013; purified B. subtilis ClpP, FRET peptide cleavage, 20 min; Potency, µM (highest dose often 57.5 µM), without a hit: top-dose activity change, negative = active; active means well fitted falling curve with a large enough effect; inconclusive means small, poorly fitted or top-dose-only effect; inactive means no such curve, though single readings can be large or run the other way; further: the source files actives as falling curves though it sought activators and does not explain the sign; nearly all actives have a fitted effect of over 65% in size
#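 ClpP 10 microg/mL final, pH 8 Tris/KCl buffer with BSA, glycerol, Tween-20; compound pinned in; FRET-FV substrate; RT 20 min; Ex320/Em430; ΔFRET vs ADEP 5.8 microM, DMSO, no enzyme.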
# Epigenetic reg – Quantitative High-Throughput Screen for Regulators of Epigenetic Control; murine LDR cells, GFP reporter derepression, 30 h; Potency, µM (series often up to 53.9 µM), inactives show at the top dose GFP activation, hits mostly activators; 0.2% of 280,000 active; further: % of control where 0% means no effect; nearly all actives have a fitted effect of over 60% in size
#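 Murine LDR cells bearing a silenced CMV-driven GFP reporter were exposed to compound for 30 h at 37 C. After PBS washes, GFP-positive cells (20-120 um objects) counted by laser-scanning microplate cytometry.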
# PINK1 modulator – A Quantitative High throughput Screen to Identify Chemical Modulators of PINK1 Expression; PINK1 immunofluorescence, high-content cytometry, 24 h; 0.2% of 410,000 active; Potency, µM (series often up to 76.6 µM), without a hit: at the highest dose activation (PINK1 increase), most hits filed as activators; active means well fitted activation curve with a large enough effect; inconclusive means small, poorly fitted or top-dose-only effect; cell line not stated here; further: % of control where 0% means no effect; nearly all actives have a fitted effect of over 65% in size
#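 Cells are seeded, rested 12 hours, then given compound at five concentrations or DMSO for 24 hours. After fixation, blocking and antibody staining, PINK1 amount and mitochondrial localization are scored; CCCP serves as control.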
# Sfp PPTase inh – qHTS Assay for Inhibitors of Bacillus subtilis Sfp phosphopantetheinyl transferase (PPTase). 3.5% of 310,000 active. 4'-phosphopantetheinyl transferase ffp (Bacillus subtilis), Q9F4F7. Potency, µM, without a hit: largest response in the series, negative = inhibition, actives largely listed as inhibitors. Biochemical Sfp PPTase activity, qHTS;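 further: the enzyme is Sfp with the accession as filed and its product quenches rhodamine fluorescence; 0% = enzyme reaction without inhibitor and -100% = no enzyme wells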
#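 After 15 min at room temperature with compound, 15 nM Sfp received 5 uM rhodamine-CoA plus 12.5 uM BHQ-2-ybbR (50 mM Hepes pH 7.6, 10 mM MgCl2). Rate came from the fluorescence difference over 30 min, ex 525/em 598 nm.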
# VP16 counter – VP16 counterscreen qHTS for inhibitors of ROR gamma transcriptional activity. Drosophila S2 Gal4-VP16 UAS-luciferase, luminescence, 20 h. Potency, µM (top dose mostly 53.6 µM), inactives show at the highest dose activity, negative = inhibition, most hits filed as inhibitors. AID 2546, 2010. 3.5% of 310,000 active;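 further: Gal4-VP16 expression switched on by copper sulfate through the metallothionein promoter; on the % scale 0 is the no-effect control and ±100 the full control effect; nearly all actives have a fitted effect of over 50% in size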
# The depositor's hits bear a star; u = inconclusive; x = not tested or not shown; ! = repeats disagree; [ ] = remark or other dose. This is a sample that favours compounds with a hit; in the whole collection about 8.1% have one here. Unless noted, the call rests on the fitted dose curve; in most records, active means well fitted curve in the direction sought with a large enough effect; inconclusive means small, poorly fitted or top-dose-only effect, or another doubt; inactive means no such curve, though single readings can be large; an effect the other way counts as inactive or inconclusive. Potency means the concentration at half of the fitted maximal effect.
SMILES,RORgamma inh,ClpP mod,Epigenetic reg,PINK1 modulator,Sfp PPTase inh,VP16 counter
CC(=O)NCCC(=O)Nc1cc(S(=O)(=O)N2CCCCC2)ccc1N1CCCCC1,x,0.0%,x,5.3%,x,x
COc1cccc(C(=O)NC(=NCCc2c[nH]c3ccc(OC)cc23)Nc2nc(C)cc(C)n2)c1,x,-6.9%,-1.1%,-1.3%,x,x
CCOc1ccccc1NC(=O)CSc1ccc(-c2ccco2)nn1,-8.4%,-3.8%,x,0.7%,50.1µM*,11.9%
COc1ccc(CSc2nncn2N)cc1Br,u,-4.2%,-3.2%,0.9%,12.1%,4.2%
CCOc1cc(C(=O)NCc2nc(-c3cccc(C)c3)no2)cc(OCC)c1OCC,x,2.0%,-1.0%,0.3%,x,x
CC(C)c1nn2c(=O)cc(COC(=O)c3ccc(NC(=O)COc4ccccc4)cc3)nc2s1,x,-3.8%,0.3%,2.0%,x,x
CC1CCN(C(=O)COC(=O)CCCN2C(=O)c3cccc4cccc(c34)C2=O)CC1,-8.7%,31.6µM*,x,-0.5%,8.0%,-10.0%
CCN(Cc1ccccc1)C(=O)Cn1cc(S(=O)(=O)Cc2cccc(Cl)c2)c2ccccc21,x,-0.5%,-0.4%,0.6%,x,x
COc1ccc(CN(CCC#N)C(=S)NC(=O)c2ccccc2)cc1,0.316µM*,-0.8%,u,-1.4%,-4.9%,0.562µM*
COc1cc(/C=C/C(=O)/C=C(O)/C=C/c2ccc(O)c(OC)c2)ccc1O,15.8µM*!,5.2%,31.6µM*,u,6.3%,u
CC1=NN(C(N)=S)C(=O)C1N=Nc1cccc(Cl)c1 (stereo unspecified),0.794µM*,1.0%,x,1.1%,4.0%,2µM*
COCCn1nnnc1C(c1ccc(OC)cc1OC)N1CCN(c2ccccc2F)CC1 (stereo unspecified),3.5%,1.4%,-4.2%,-2.5%,10.1%,2.5%
O=C(NCCc1nnc2n1CCN(Cc1ccc(F)cc1)CC2)c1ccc(F)cc1,x,x,x,-0.1%,x,x
O=C1CN(C(=O)c2ccccc2F)C(c2ccccc2)c2cc(F)ccc2N1 (stereo unspecified),9.4%,-3.0%,x,0.1%,7.8%,4.7%
CCS(=O)(=O)Nc1ccc(-c2ccc(NS(=O)(=O)CC)c(OC)c2)cc1OC,u,11.2µM*,-1.2%,0.8%,-8.0%,9.2%
Cc1cc(N/N=C/c2ccc(O)cc2)c2cccc(C)c2n1,u,-7.7%,x,-2.5%,-27.0%,17.8µM*
CCc1cccc(C)c1NS(=O)(=O)c1cc2[nH]c(=O)c(=O)[nH]c2cc1C,x,5.0%,-1.2%,1.3%,x,x
CN1C(=O)CC(=O)N(C)c2cc(S(=O)(=O)N(C)Cc3ccccc3)ccc21,-9.4%,-0.3%,-0.9%,1.5%,89.1µM*,-3.2%
COc1ccc(-c2[nH]ncc2C(=O)NCc2ccc(F)cc2)cc1,x,-1.4%,0.0%,1.4%,x,x
O=C(c1ccc2nc3ccc(Cl)cc3c(=O)n2c1)N1CCOCC1,-2.6%,15.8µM*,1.1%,-3.9%[38.3 µM],2.2%,-27.8%
O=C(Nc1ccccc1-c1cn2c(CN3CCNCC3)csc2n1)c1cnc2ccccc2n1,x,-0.9%,x,-1.2%,x,x
COc1ccc(OCCn2nnc3sc4c(c3c2=O)CCC(C(C)(C)C)C4)cc1 (stereo unspecified),x,0.7%,-2.7%,6.2%,x,x
CCOc1ccc(NC(=O)c2c(NC(=O)CN3CCCC3)sc3c2CCC3)cc1,4.47µM*,-4.0%,x,2.0%,18.1%,4.47µM*
Cc1cccc(NC(=S)Nc2cccc(C(F)(F)F)c2)n1,1µM*,-2.2%,-0.1%,5.3%,-6.7%,u
CNC(=S)Nc1ccc(OC(F)(F)F)cc1,7.08µM*,0.1%,-0.6%,0.9%,-28.0%,10µM*
O=C(Nc1ccc(F)cc1)N(CCCN1CCOCC1)Cc1cc2cc3c(cc2[nH]c1=O)OCO3,-0.9%,u,0.0%,2.5%,-9.1%,4.0%
